Tg IFNy HTS – inhibitors of Toxoplasma gondii growth with IFN-gamma; activity change, negative = inhibition, % (test concentration not listed); Toxoplasma gondii growth in IFN-gamma-treated host cells; stronger effect = lower value; 3.8% of 69,000 active; in the data active = activity change below about -70%, passing the limit was not always enough;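 also: host cells are HeLa cells infected with Toxoplasma gondii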
The depositor's hits bear a star. This is one part of a sample in which hits are shown more often than they occur.

SMILES | Tg IFNy HTS
COCC(=O)O[C@]1(CCN(C)CCCc2nc3ccccc3[nH]2)CCc2cc(F)ccc2[C@@H]1C(C)C | -72*
CC1(C)NC(=O)N(CC(O)CN2C(=O)c3ccccc3C2=O)C1=O (centres undefined) | 33
CCCCN(CC)C(=O)c1ccc(-c2nc(CN3CCN(c4ccccc4)CC3)c(C)o2)cc1 | -69
C[C@@H]1CN([C@H](C)CO)S(=O)(=O)c2ccc(-c3ccc(F)cc3)cc2O[C@H]1CN(C)Cc1ccccc1C(=O)O | 32
O=C(C1CCOCC1)N1CCO[C@H]2[C@H]1CC[C@H]2Oc1ncccc1F | -24
CC(C)CCN1CCCn2nnc(COc3cccnc3)c2C1 | -1
CCn1cc(S(=O)(=O)NC(Cc2ccsc2)c2cccnc2)c(C)n1 (centres undefined) | 16
Cc1cc(F)ccc1NS(=O)(=O)c1cc2c3c(c1)CCN3C(=O)CC2 | -45
CC(C)N1Cc2ccnn2CC(COCc2cccnc2)C1 (centres undefined) | -3
Fc1cnc(N2CCC3(COCc4cnc(N5CCOCC5)nc43)C2)nc1 (centres undefined) | 11
Cc1nc(-c2cc(S(=O)(=O)N3CCCCC3C)c(C)s2)sc1C (centres undefined) | -11
COc1ccc2[nH]c(=O)c(CNc3ccc4c(c3)-c3ccccc3S(=O)(=O)N4)cc2c1 | 27
O=S(=O)(c1ccccc1)c1cnc2c(N3CCNCC3)cccc2c1 | 15
CCOc1ccccc1NC(=O)c1nnn(Cc2nc(-c3cccc(OC)c3OC)oc2C)c1C | -79*
CC(c1ccon1)N(C)C(=O)C1(Oc2ccc(Cl)cc2)CCNCC1 (centres undefined) | -8
O=C(c1[nH]cnc1-c1ccccc1)N1C[C@H]2CC=CC[C@H]2C1 | 15
CCCCCC(=O)O[C@]1(C(C)=O)CCC2C3CCC4=CC(=O)CC[C@]4(C)C3CC[C@@]21C (some centres undefined) | -81*
COCCN1CCC2(CC1)CC1(CCN(S(=O)(=O)C3CC3)CC1)N(C)C2=O | -1
CCn1cnnc1CCNC(=O)c1cn(Cc2ccccc2F)nn1 | 7
C[C@H](CO)N1C[C@H](C)[C@H](CN(C)S(=O)(=O)c2cccc(F)c2)Oc2ncc(C#CC3(O)CCCC3)cc2C1=O | 60
Cc1ccc(-c2nn3c(C)nnc3c3ccccc23)cc1S(=O)(=O)NCc1cccnc1 | 13
O=C(Cc1cccnc1)N1CCCC2(CCN(Cc3ccco3)C2)C1 (centres undefined) | -10
Cc1ccc2[nH]cc(CCN3CC(C(=O)N4CCc5ccccc5C4)CC3=O)c2c1 (centres undefined) | 211
O=C(Nc1ccc(F)c(Cl)c1)c1c(O)c2cccnc2n(-c2ccc(F)cc2)c1=O | 84
CC(C)c1ccc(NC(=O)CN2C(=O)CCc3cc(S(=O)(=O)N4CCCCC4)ccc32)cc1 | -113*
SMILES | Tg IFNy HTS
C=CCN1CCC2(CC1)CC(NC(=O)[C@H]1CCCO1)c1ccccc1O2 (some centres undefined) | 1
O=C(Cn1c(=O)cc(C(=O)N2CCCCC2)c2ccccc21)Nc1ccccc1F | -4
Cc1ccc(-c2nc(C(=O)N3CCCCCC3)c3n2CCCCC3)cc1 | -80*
COC(=O)c1c(C)nc2n(Cc3ccccc3)c3ccccc3n12 | -84*
Cc1ccc(S(=O)(=O)N2CCn3cc(CN(C)C)nc3C2)cc1 | -1
CCCNC(=O)N(C)C[C@H]1Oc2cc(C#C[C@H](C)O)ccc2S(=O)(=O)N([C@@H](C)CO)C[C@H]1C | 102
Cc1ccc(S(=O)(=O)Nc2ccc3c(c2)C(=O)N([C@H](C)CO)C[C@H](C)[C@@H](CN(C)S(=O)(=O)c2cccs2)OCCCC[C@H](C)O3)cc1 | -122*
CN(C)S(=O)(=O)N1CCC2(CC1)CN(c1ncccn1)Cc1ccccc12 | -33
O=C(NC1CCC12CCN(C(=O)c1ccco1)CC2)c1cnccn1 (centres undefined) | 3
Cc1cc(N(C)CC2CCN(CCO)CC2)nc(-c2ccccc2)n1 | -9
Cc1cc(C)n(S(=O)(=O)c2ccccc2)n1 | -3
Cc1ccc(C2(CN3CCC(NC(=O)CCc4n[nH]c(=O)[nH]c4=O)CC3)CCCC2)cc1 | 18
CCc1csc(CNC2CCC3(CCNCC3)CC2)n1 | -76*
O=C(OCCOCCO)c1ccccc1Nc1cccc(C(F)(F)F)c1 | 39
Cc1cc(C(F)(F)F)n(CC(C)CN2Cc3ncccc3C2=O)n1 (centres undefined) | -40
COc1ccc(-c2nc(N)nc3c2CN(CC2CC=CCC2)C3)cc1 (centres undefined) | -5
CC(=O)N1CCC2(C=C(C(=O)N3CCCC3)c3ccccc32)CC1 | 25
C=CCn1cc(CN2CCCC2c2ccccc2C)c(C)n1 (centres undefined) | 6
Cc1ccc(-c2nc(Cn3nnc(C(=O)NCc4ccccc4)c3C)c(C)o2)cc1 | -34
CCCCCC#CC(=O)Nc1nc2cc(C)c(C)cc2[nH]1 | 84
CCOc1cc(C(=O)N2CCc3c([nH]c4ccccc34)C2c2ccccc2)cc(OCC)c1OCC (centres undefined) | -115*
Fc1cccc(CN2CCN(Cc3cnc(-c4ccco4)nc3)CC2)c1 | -3
CCOC(=O)CN1CCc2nc(-c3cnn(C)c3)nc(N(C)C)c2C1 | 6
CCCS(=O)(=O)Nc1ccc(F)c(C(=O)c2c[nH]c3ncc(Cl)cc23)c1F | -51
CO[C@H]1CN(C)C(=O)c2cc(NC(=O)c3nc4ccccc4s3)ccc2OC[C@@H](C)NC[C@@H]1C | -69

Assay outcomes from PubChem BioAssay.
